Among the data in PubChem BioAssay (NCI) are growth values, retold here.

About 83,000 compounds went through this panel and 20% of them were active in at least one assay; those are over-represented in the sample as a whole.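 96-well plates, one dose, 48 hours. Percent growth reported; active if below 10.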 A number with no mark means an inactive call. Calls of active or inactive are those of the source.

Among the test systems are HCT-15 colon; HT29 colon; SNB-75 CNS; SNB-19 CNS; U251 CNS; PC-3 prostate; SK-MEL-5 melanoma; UACC-62 melanoma; LOX IMVI melanoma; SK-MEL-28 melanoma; SK-MEL-2 melanoma; SN12C renal; UO-31 renal; TK-10 renal; ACHN renal; CAKI-1 renal; A498 renal; CCRF-CEM leukemia; MOLT-4 leukemia; EKVX NSCLC.
Common to all, as to assay: NCI-60 one-dose screen, 48 h (100 = growth as untreated, 0 = no growth, -100 = all killed)
Conditions in all cases: 10 µM unless noted

Turning to `O=C1CSC(c2ccccc2)N1c1ccccc1` (configuration not stated), the growth was 98.9% in the assay with HCT-15 colon; 116% in the assay with HT29 colon; 99.5% in the assay on SNB-75 CNS; 99.1% in the assay on SNB-19 CNS; 102% in the assay on U251 CNS; 91.4% in the assay on PC-3 prostate. Moreover, the growth in the assay on SK-MEL-5 melanoma was 98.1%; in the assay on UACC-62 melanoma, 103%; in the assay with LOX IMVI melanoma, 97.7%; in the assay with SK-MEL-28 melanoma, 106%; in the assay with SK-MEL-2 melanoma, 74.4%; with SN12C renal it was 101%. In addition, the growth was 85.7% in the assay on UO-31 renal; 110% in the assay with TK-10 renal; 101% in the assay with ACHN renal; 102% with CAKI-1 renal; 61.7% with A498 renal; 97.1% with CCRF-CEM leukemia. For the same compound, in the assay on MOLT-4 leukemia, the growth is 107%.

As to `CCCCCCCCN(CCCCCCCC)C(=N)c1ccnc2ccccc12`, the growth is -88.2% (active) in the assay with HCT-15 colon; -87.1% (active) with HT29 colon; -95.7% (active) in the assay with SNB-75 CNS; -70.8% (active) in the assay on SNB-19 CNS; -95.6% (active) with U251 CNS; -88.7% (active) in the assay with PC-3 prostate. The growth in the assay with SK-MEL-5 melanoma was -96.6% (active); with UACC-62 melanoma it was -74.5% (active); in the assay with LOX IMVI melanoma it was -100% (active); in the assay with SK-MEL-28 melanoma it was -86% (active); with SK-MEL-2 melanoma it was -44.2% (active); with EKVX NSCLC, -63.4% (active). Further, the growth in the assay on UO-31 renal was -89.1% (active); in the assay with TK-10 renal it was -16.4% (active); in the assay on ACHN renal, -89.3% (active); in the assay on CAKI-1 renal it was -86.1% (active); in the assay on A498 renal, -95.7% (active); in the assay with CCRF-CEM leukemia, -42.2% (active). Also, the growth in the assay with MOLT-4 leukemia is -41.4% (active).

Regarding `CCN(CC)CCNc1ccc(C)c2sc3cc(C)ccc3c(=O)c12`, the growth in the assay with HCT-15 colon is 21.2%; in the assay with HT29 colon it was 1.25% (active); in the assay with SNB-75 CNS, 67.2%; with SNB-19 CNS, 57.6%; with U251 CNS, 45.5%; in the assay on PC-3 prostate, 41%. Besides, the growth with SK-MEL-5 melanoma is 21.9%; in the assay on UACC-62 melanoma, -15.2% (active); in the assay on LOX IMVI melanoma it was 28.4%; in the assay on SK-MEL-28 melanoma it was 74.5%; with SK-MEL-2 melanoma it was 55.7%; in the assay with EKVX NSCLC, 81.3%. Moreover, the growth in the assay with UO-31 renal was 41%; in the assay with A498 renal, 84.8%; with MOLT-4 leukemia, 30.6%.

Turning to `COc1cc(NC(=O)c2cccc(-c3cc(=O)c4c(OC)c(OC)c(OC)cc4o3)c2)cc(OC)c1OC`, the growth in the assay with HCT-15 colon is 40.7%; with HT29 colon it was 31.1%; in the assay with SNB-75 CNS, 74.7%; with SNB-19 CNS it was 56.3%; in the assay on U251 CNS, 44.9%; with PC-3 prostate, 52.4%. For the same compound, the growth in the assay on SK-MEL-5 melanoma is 8.34% (active); in the assay with UACC-62 melanoma it was 50.5%; in the assay on LOX IMVI melanoma, 24.4%; in the assay with SK-MEL-28 melanoma it was 63.5%; in the assay with SK-MEL-2 melanoma, 41.7%; in the assay on SN12C renal, 45.9%. Also, the growth in the assay with UO-31 renal is 20.9%; in the assay with TK-10 renal, 69.4%; in the assay with ACHN renal, 56.7%; in the assay with CAKI-1 renal it was 40.6%; in the assay with A498 renal, 57.4%; with CCRF-CEM leukemia, 31.3%. For the same compound, the growth with MOLT-4 leukemia is 10.4%.

Turning to `Nc1ccc(CCCCc2ccccc2)c(Cl)c1`, the growth in the assay on HCT-15 colon was 89%; in the assay on HT29 colon, 96.3%; in the assay on SNB-75 CNS it was 75.2%; in the assay with SNB-19 CNS it was 94.6%; in the assay with U251 CNS, 77.7%; in the assay on PC-3 prostate it was 90.1%. The growth in the assay on SK-MEL-5 melanoma is 96.4%; in the assay on UACC-62 melanoma, 93.4%; with LOX IMVI melanoma, 99.2%; in the assay on SK-MEL-28 melanoma, 98.8%; with SK-MEL-2 melanoma, 91.2%; with SN12C renal it was 87.4%. Besides, the growth in the assay on UO-31 renal was 63.9%; with TK-10 renal, 88.7%; with ACHN renal, 94.2%; with CAKI-1 renal it was 83.8%; with A498 renal, 73.2%; with CCRF-CEM leukemia it was 60.1%. Moreover, the growth in the assay with MOLT-4 leukemia is 69.2%.

Take `NC(=S)c1csc(CCNC(=O)c2ccccc2)n1`: the growth in the assay on HCT-15 colon is 100%; with HT29 colon it was 107%; with SNB-75 CNS, 97.7%; in the assay on SNB-19 CNS, 107%; in the assay on U251 CNS, 97.6%; with PC-3 prostate, 96.6%. For the same compound, the growth with SK-MEL-5 melanoma was 115%; with UACC-62 melanoma it was 105%; in the assay on LOX IMVI melanoma, 110%; in the assay with SK-MEL-28 melanoma, 108%; with SK-MEL-2 melanoma, 115%; in the assay on EKVX NSCLC it was 115%. The growth with UO-31 renal was 91%; with TK-10 renal, 107%; with ACHN renal, 105%; with CAKI-1 renal it was 91.3%; with A498 renal, 89.6%; in the assay on CCRF-CEM leukemia, 90.3%. For the same compound, in the assay with MOLT-4 leukemia, the growth is 102%.

As for `N#Cc1cnn2c(-c3ccc(Cl)cc3)nc(NC3CC3)nc12`, the growth in the assay with HCT-15 colon was 90.1%; in the assay on HT29 colon, 88.8%; in the assay on SNB-75 CNS it was 87.7%; in the assay with SNB-19 CNS, 86.6%; in the assay with U251 CNS, 97.3%; in the assay with PC-3 prostate it was 95%. Besides, the growth in the assay on SK-MEL-5 melanoma was 95.3%; in the assay on UACC-62 melanoma, 85.6%; in the assay on LOX IMVI melanoma, 99%; in the assay on SK-MEL-28 melanoma, 113%; in the assay on SK-MEL-2 melanoma it was 99.8%; in the assay with EKVX NSCLC it was 75.9%. The growth is 69.2% in the assay on UO-31 renal; 94.2% in the assay with TK-10 renal; 96.8% with ACHN renal; 84.5% in the assay with A498 renal; 95.7% in the assay with CCRF-CEM leukemia; 80.1% in the assay with MOLT-4 leukemia.

For the compound `COc1cc2oc(-c3cccc(C(=O)Nc4ccc(C#N)cc4)c3)cc(=O)c2c(O)c1OC`, the growth in the assay with HCT-15 colon is 75%; with HT29 colon, 53.9%; in the assay on SNB-75 CNS it was 83.9%; in the assay on SNB-19 CNS it was 44%; in the assay with U251 CNS, 61.3%; in the assay with PC-3 prostate, 7.86% (active). Moreover, the growth was 70.3% with SK-MEL-5 melanoma; 41.5% in the assay on UACC-62 melanoma; 55.7% in the assay with LOX IMVI melanoma; 32.8% with SK-MEL-28 melanoma; 74.4% in the assay on SK-MEL-2 melanoma; 64.9% with SN12C renal. The growth with UO-31 renal is 55.3%; in the assay with TK-10 renal, 50.5%; in the assay with ACHN renal it was 38.7%; with CAKI-1 renal, 85.2%; in the assay on A498 renal, 86.7%; in the assay on CCRF-CEM leukemia it was 88.5%. Moreover, the growth in the assay on MOLT-4 leukemia was 88.3%.
